Laboratory results as given in paper PMC4336329 (PLoS ONE, 2015).
Among all 310,000 compounds or so, about 14,000 (4.5%) showed an effect of 50% or more. Effects have a minus sign here. The sample as a whole holds a higher share of strong results than the screen did.

biological target: human ether-à-go-go-related gene (hERG) potassium channel (human, UniProt Q12809); assay: primary screen, population patch clamp on CHO cells stably expressing hERG; higher = less effect of the substance
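Note: peak tail current of the secondary pulse compared with the same well before compound.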

Chain of human ether-à-go-go-related gene (hERG) potassium channel (Q12809 whole entry, looked up): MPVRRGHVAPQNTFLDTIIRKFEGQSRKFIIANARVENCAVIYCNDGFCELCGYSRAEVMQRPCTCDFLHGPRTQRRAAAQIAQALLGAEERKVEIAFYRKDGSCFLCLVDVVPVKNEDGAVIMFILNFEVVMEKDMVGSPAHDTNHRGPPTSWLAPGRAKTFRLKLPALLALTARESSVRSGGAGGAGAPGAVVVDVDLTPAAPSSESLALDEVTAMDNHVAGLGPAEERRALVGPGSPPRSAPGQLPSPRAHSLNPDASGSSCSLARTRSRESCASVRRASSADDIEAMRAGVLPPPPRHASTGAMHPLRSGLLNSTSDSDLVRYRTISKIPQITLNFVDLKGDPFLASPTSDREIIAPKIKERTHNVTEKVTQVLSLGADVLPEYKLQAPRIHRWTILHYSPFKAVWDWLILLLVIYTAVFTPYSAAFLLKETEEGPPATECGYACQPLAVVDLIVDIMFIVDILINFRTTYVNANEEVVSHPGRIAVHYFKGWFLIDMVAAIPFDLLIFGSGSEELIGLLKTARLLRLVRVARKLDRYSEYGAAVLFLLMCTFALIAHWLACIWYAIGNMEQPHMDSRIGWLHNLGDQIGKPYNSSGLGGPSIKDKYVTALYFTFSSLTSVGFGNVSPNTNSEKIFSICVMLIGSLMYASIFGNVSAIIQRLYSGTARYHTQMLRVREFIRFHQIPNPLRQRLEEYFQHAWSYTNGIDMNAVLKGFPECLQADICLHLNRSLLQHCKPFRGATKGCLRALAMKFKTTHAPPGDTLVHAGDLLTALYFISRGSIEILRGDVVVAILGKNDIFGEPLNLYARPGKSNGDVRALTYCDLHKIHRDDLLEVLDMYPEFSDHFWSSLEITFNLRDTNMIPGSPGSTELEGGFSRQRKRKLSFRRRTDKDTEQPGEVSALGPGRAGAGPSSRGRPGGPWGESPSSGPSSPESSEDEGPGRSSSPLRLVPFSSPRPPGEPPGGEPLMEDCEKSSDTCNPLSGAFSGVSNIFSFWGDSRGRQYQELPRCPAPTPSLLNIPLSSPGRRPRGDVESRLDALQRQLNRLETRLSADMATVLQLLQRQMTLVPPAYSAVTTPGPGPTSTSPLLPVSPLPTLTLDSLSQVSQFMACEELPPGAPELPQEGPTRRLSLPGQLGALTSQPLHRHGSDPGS

In order of falling “hERG current change (%, negative = inhibition) at 10uM” value:
1. Cc1cccc(CC2CC(=O)N(CCc3ccc4c(c3)OCO4)C2=O)c1 (stereo not shown)  34.2%
2. CC(C)c1nc2cc(Cl)ccc2n(Cc2ccccc2)c1=O  24.6%
3. O=C(O)CCc1nc2cc(C(F)(F)F)ccc2n(Cc2ccccc2)c1=O  23.8%
4. O=C(O)CCc1nc2cc(Cl)ccc2n(Cc2ccccc2)c1=O  22.2%
5. COc1cc2c(cc1NC(=O)/C=C/c1ccccc1)oc1ccccc12  18.8%
6. O=C(CCc1nnc2ccc(N3CCC4(CC3)OCCO4)nn12)N1CCCCC1  16.7%
7. O=C(O)c1cc2cc(F)ccc2[nH]1  16.2%
8. OCC1(CO)COC(CCc2ccccc2)=N1  16.1%
9. COc1ccc(C)cc1NC(=O)C1CCCCC1C(=O)O (stereo not shown)  14.7%
10. C[C@]12CCC3C(CC[C@H]4CC(O)CC[C@]34C)C1CC/C2=N/O (stereo partly shown)  13.3%
11. CC(=O)Nc1ccc(S(=O)(=O)N2CCC(N3CCCC3)CC2)cc1  13.2%
12. CCOc1ccccc1N1CC(C(=O)Nc2ccccc2N2CCOCC2)CC1=O (stereo not shown)  12.5%
13. O=C(O)Cn1c(=O)c2c(c3ccccc31)CCC2  11.9%
14. COc1ccc(C(=O)/C=C2\NCCc3cc(OC)c(OC)cc32)cc1OC  11.6%
15. CC1(C(=O)N2CCOCC2)CCCCC1  11.6%
16. CN1CCN(CC(=O)Nc2cc(N(C)C)nc3ccccc23)CC1.Cl  8.25%
17. CC(=O)OCc1c(C(F)(F)F)nn(C)c1SCc1ccc(Cl)cc1  8.19%
18. CCn1cc(C2N3CC4(C)CN2CC(C)(C3)C4=O)c2ccccc21 (stereo not shown)  7.47%
19. CC(=O)Nc1ccc(NC(=O)CSc2nnc(-c3cccnc3)o2)cc1  7.42%
20. O=C(CSc1nc(-c2ccccc2)cs1)Nc1cccc([N+](=O)[O-])c1  6.45%
21. N#Cc1ccccc1CSc1nc(N2CCCCC2)nc(N2CCCCC2)n1  5.79%
22. COc1ccc(CCN(C)CC(=O)Nc2cc(C)nc3ccccc23)cc1OC.O=C(O)C(=O)O  5.34%
23. CCOC(=O)C1=CC[C@H]2c3c(c4ccccc4n3C)C[C@H]1N2C  3.88%
24. COc1ccccc1NC(=O)CN1CCN(CC(=O)Nc2ccccc2Cl)CC1  2.56%
25. CCCn1c(C(Cc2ccccc2)NC(=O)COC)nc2ccccc21 (stereo not shown)  2.2%
26. O=C(Nc1ccc2c(c1)CCC2)c1cnc(Cl)c(Cl)c1  0.674%
27. COc1ccccc1/C=N/NC(=O)CC(=O)NCc1ccccc1  -2.25%
28. CC(C)(C)CC(C)(C)NCC(=O)Nc1c2c(nc3ccccc13)CCC2.O=C(O)C(=O)O  -3.35%
29. O=C(CN(CCc1ccccc1)C(=O)c1csnn1)NC1CCCC1  -4.71%
30. Cc1cc(C)cc(N=c2c([N+](=O)[O-])nn(-c3cccc(Cl)c3)n2O)c1  -6.03%
31. COc1cccc(OCCOCCNCCO)c1  -6.7%
32. CNc1cc(C)c(C#N)c2nc3ccccc3n12  -8.75%
33. COc1ccc(NC(=O)CN2CCN(C3c4ccccc4-c4ccccc43)CC2)c(OC)c1  -10.5%
34. CC1=C(C(=O)OCCc2ccccc2)C(c2ccsc2)NC(=O)N1C (stereo not shown)  -10.9%
35. COc1ccc(OCC#CCN2CCC(C)CC2)cc1.O=C(O)C(=O)O  -11.4%
36. COc1ccc(NC(=O)CN2CCN(c3ccc(Cl)cc3)CC2)c(OC)c1  -12.7%
37. NC(=O)C1CCCc2c1n(Cc1ccccc1)c1ccccc21 (stereo not shown)  -14.7%
38. CCOC(=O)NNC(=O)CCn1c2c(c3ccccc31)CCCC2  -16.4%
39. O=S(=O)(c1ccc2c(c1)OCCO2)N1CCC(n2nnc3cc(C(F)(F)F)ccc32)CC1  -16.4%
40. CCN(CC)S(=O)(=O)c1ccc2c3c(cccc13)C(=O)S2  -18.4%
41. COC(=O)CCc1nc2cc(Cl)ccc2n(Cc2ccccc2)c1=O  -23.1%
42. CCN(CC)S(=O)(=O)c1ccc(N2CCOCC2)c(NC(=O)CN2C(=O)NC(C)(c3ccccc3)C2=O)c1 (stereo not shown)  -24.1%
43. CN(C)c1cc(NC(=O)CNC(C)(C)C)c2ccccc2n1.O=C(O)C(=O)O  -24.4%
44. CCN(CC)CC(=O)n1c2c(c3ccccc31)CCCC2  -34.2%
45. CC(=O)Nc1ccc(S(=O)(=O)N2CCC(C(=O)c3ccc(F)cc3)CC2)cc1  -34.6%
46. O=S(=O)(c1ccc2c(c1)OCCO2)N1CCC(n2nnc3cc(F)ccc32)CC1  -38.7%
47. COc1ccc(C)cc1NC(=O)CN1CCN(CC(=O)Nc2ccccc2F)CC1  -48.7%
48. CCNC(=S)NNC(=O)CCc1nc2cc(Cl)ccc2n(Cc2ccccc2)c1=O  -54.7%
49. O=S(=O)(c1ccc2c(c1)OCCO2)N1CCC(n2cnc3cc(F)ccc32)CC1  -62.4%
50. COc1ccc(NC(=O)CN2CCN(CC(=O)Nc3ccccc3F)CC2)c(OC)c1  -63.5%
51. CC[C@]12CCCN3CCc4c(n(c5ccccc45)C(=O)C1)C32 (stereo partly shown)  -65.7%
52. CC(=O)Nc1ccc(S(=O)(=O)N2CCC(n3cnc4cc(F)ccc43)CC2)cc1  -65.7%
53. CN(C)c1cc(NC(=O)CNC(C)(C)CC(C)(C)C)c2ccccc2n1.O=C(O)C(=O)O  -69.9%
54. CC[C@]12CCCN3CCc4c(n(c5ccccc45)C(=O)C1)[C@@H]32  -75%
55. CC(Cc1ccccc1)NCC(=O)Nc1cc(N(C)C)nc2ccccc12.O=C(O)C(=O)O (stereo not shown)  -77.1%
56. COc1ccc(NC(=O)CN2CCN(CC(=O)Nc3ccccc3Cl)CC2)c(OC)c1  -78%
57. CN(C)C(CNC(=O)CCc1nc2cc(Cl)ccc2n(Cc2ccccc2)c1=O)c1ccccc1 (stereo not shown)  -81.1%
58. CCOC(=O)C1=C[C@]2(CC)CCCN3CCc4c(n1c1ccccc41)[C@@H]32  -91.8%
